Values joined by “and” are separate entries in the source; they are usually repeats but may differ in a detail not shown here. Identical values can stand only once. About 83,000 compounds went through this panel and 20% of them were active in at least one assay; those are over-represented in the sample as a whole.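 In brief: 96-well plates, 48 h treatment, single concentration, percent growth endpoint.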 Active and inactive are the calls of the source.
System: SNB-75 CNS
Assay: NCI-60 one-dose screen, 48 h (100 = growth as untreated, 0 = no growth, -100 = all killed)
Settings: 10 µM
Description: Growth inhibition of the SNB-75 human tumor cell line is measured as a screen for anti-cancer activity. Cells are grown in 96 well plates and exposed to the test compound for 48 hours. Compounds are tested at a single concentration, which is 10^-5 M for most compounds. The reported endpoint is percent growth (GI% or GIPRCNT), where numbers from 0 - 100% represent growth inhibition, and numbers from -100% - 0 represent cell death. For example, a value of 40 represents 60% growth inhibition. A value of 0 means no net growth occurred over the course of the experiment. A value of -40 indicates 40% of cells at the beginning of the experiment died by the end of the experiment. A value of -100 means all cells are dead at the end of the experiment.
NCI-60 Human Tumor Cell Lines Screen was performed using the standard one-dose NCI protocol, which is described in more detail at https://dtp.cancer.gov/discovery_development/nci-60/default.htm.
Compounds with GIPRCNT values below 10 were considered active. Activity score was based on GIPRCNT using the following formula: […]
Score is 0 for GIPRCNT values of 100 or above, 50 for GIPRCNT values of 0, and 100 for GIPRCNT values of -100.

**Q.** Which growth does the source give for `O=c1ccn2c(n1)OC1CC2OC1COC(c1ccccc1)(c1ccccc1)c1ccccc1` (stereo not given) here?
**A.** 107% (inactive)

**Q.** With `S=c1nc[nH]c2nc[nH]c12` as the compound, how does the growth read?
**A.** 55.9% (inactive)

Same assay, conditions: 10 µM unless noted

**Q.** For `CCc1ccccc1-n1[nH]c(C)c(C=N)c1=O`, which growth is on record?
**A.** 101% (inactive)

**Q.** Which growth does the source give for `O=C(O)c1cccc(Br)c1` here?
**A.** 91.5% (inactive) and 99.7% (inactive)

**Q.** `O=C(OCc1ccccc1)c1ccccc1` was tested. Which growth did it give?
**A.** 98.7% (inactive)

**Q.** For `COc1ccc(CCNC(=S)NN)cc1OC`, which growth is on record?
**A.** 106% (inactive)

**Q.** Which growth does the source give for `O=C(N=C1C(=O)C2(CCCCC2)C2(N=C(c3ccccc3)OC2=O)C12CCCCC2)c1ccccc1` (stereo not given) here?
**A.** 85.2% (inactive)

**Q.** For `O=P(O)(O)OC1C(OP(=O)(O)O)C(OP(=O)(O)O)C(OP(=O)(O)O)C(OP(=O)(O)O)C1OP(=O)(O)O.[Cu+2]` (stereo not given), which growth is on record?
**A.** 136% (inactive)

**Q.** `Cc1cc2nc3ccc(=[N+](C)C)cc-3sc2cc1N` was tested. Which growth did it give?
**A.** 88.2% (inactive) and 22.1% (inactive)

**Q.** `CC1CC(O)CC(C)(C)C1.CC1CC(O)CC(C)(C)C1.CC1CC(O)CC(C)(C)C1.CC1CC(O)CC(C)(C)C1.[Ti]` (stereo not given) was tested. Which growth did it give?
**A.** 113% (inactive)

**Q.** `O=C1C=CC(n2cc(F)c(=O)[nH]c2=O)O1` (stereo not given) was tested. Which growth did it give?
**A.** 79.8% (inactive)

**Q.** `COc1cc(Cl)ccc1C` was tested. Which growth did it give?
**A.** 110% (inactive)

**Q.** How did the growth turn out when `CN(C)CC(CN(C)C)C(O)c1ccccc1` (stereo not given) was run?
**A.** 94.5% (inactive)

**Q.** How did the growth turn out when `CCCC(=O)Oc1ccc2ccccc2c1` was run?
**A.** 105% (inactive)

**Q.** `CNc1ccc(O)cc1` was tested. Which growth did it give?
**A.** 84.1% (inactive) and 66.5% (inactive)

**Q.** With `CCN(CC)C(=S)SCCO` as the compound, how does the growth read?
**A.** 89.4% (inactive)

**Q.** `COc1ccc(-n2[nH]c3c(cnc4ccccc43)c2=O)cc1` was tested. Which growth did it give?
**A.** 98.1% (inactive)

**Q.** With `ON=C(C1CCCCC1)C1CCCCC1` as the compound, how does the growth read?
**A.** 87.3% (inactive)

**Q.** How did the growth turn out when `COCCNC(C)=O` was run?
**A.** 99.2% (inactive)

**Q.** `CN(C)C(=S)N(C)C` was tested. Which growth did it give?
**A.** 86.3% (inactive)

**Q.** For `N=c1sc2ccccc2n1CC(=O)O`, which growth is on record?
**A.** 100% (inactive)

**Q.** With `N=C(N=C(N)N)N1CCOCC1` as the compound, how does the growth read?
**A.** 90.5% (inactive) and 89.8% (inactive)

**Q.** Which growth does the source give for `Nc1nc(-c2ccccn2)cc(-c2cc(-c3ccccn3)nc(N)n2)n1` here?
**A.** 143% (inactive)

**Q.** With `Nc1ccccc1SC1CC(=O)N(c2ccc(I)cc2)C1=O` (stereo not given) as the compound, how does the growth read?
**A.** 79.8% (inactive)

**Q.** For `Cc1ccc([N+](=O)[O-])cc1Br`, which growth is on record?
**A.** 104% (inactive)

**Q.** `COC(=O)c1cc(C(=O)OC)cc([N+](=O)[O-])c1` was tested. Which growth did it give?
**A.** 72.5% (inactive)

**Q.** `Nc1[nH][nH]c(=O)c1N=Nc1ccccc1` was tested. Which growth did it give?
**A.** 79.3% (inactive) and 111% (inactive)

**Q.** With `CC1OS(=O)OC1C` (stereo not given) as the compound, how does the growth read?
**A.** 92.6% (inactive) and 94.7% (inactive)

**Q.** With `CC(=O)c1cccc(OC(=O)c2ccccc2)c1` as the compound, how does the growth read?
**A.** 101% (inactive)

**Q.** `O=C(O)c1ccc2c3ccc(C(=O)O)c4c(C(=O)O)ccc(c5ccc(C(=O)O)c1c25)c43` was tested. Which growth did it give?
**A.** 85.4% (inactive)

**Q.** With `CC(C)(C)OC(=O)c1ccc(NCc2cc(O)ccc2O)cc1` as the compound, how does the growth read?
**A.** 30.5% (inactive)

**Q.** `Clc1ccc2sc(-c3ccccc3)nc2c1` was tested. Which growth did it give?
**A.** 67.7% (inactive)

**Q.** How did the growth turn out when `CC(=O)Nc1ccc2oc(=O)ccc2c1` was run?
**A.** 89% (inactive)

**Q.** How did the growth turn out when `COC(=O)CCOc1ccccc1` was run?
**A.** 61.1% (inactive)

**Q.** Which growth does the source give for `C(#CCN1CCOCC1)CCCN1CCOCC1` here?
**A.** 83.7% (inactive) and 104% (inactive)

**Q.** With `CN(C=O)c1ccccc1` as the compound, how does the growth read?
**A.** 80.6% (inactive)

**Q.** How did the growth turn out when `O=C(NC(CSSCC(NC(=O)OCc1ccccc1)C(=O)O)C(=O)O)OCc1ccccc1` (stereo not given) was run?
**A.** 78.4% (inactive) and 90.8% (inactive)

**Q.** `CC1CCC(=O)N1c1ccc(N)cc1` (stereo not given) was tested. Which growth did it give?
**A.** 97.4% (inactive)

Same assay, conditions: 50 µM

**Q.** Which growth does the source give for `S=c1nc[nH]c2nc[nH]c12` here?
**A.** 43.7% (inactive)

Same assay, conditions: 100 µM

**Q.** Which growth does the source give for `O=c1ccn2c(n1)OC1CC2OC1COC(c1ccccc1)(c1ccccc1)c1ccccc1` (stereo not given) here?
**A.** 95.6% (inactive)

Source: PubChem BioAssay (NCI)
